Experimental findings from publication PMC5540273 (PLoS ONE, 2017) are described below.

Like-named read-outs stand apart in the source and are kept apart here.

Holding throughout (conditions): n = 1
The subject of assay [1] is ACVR2B.
Assay [2] has as its system ACVRL1.
Assay [3] concerns T1, ADCK3.
T1 construct: gene CABC1

Assay [4] relates to ADCK4.
In assay [5] the test system is AKT1.
Assay [6] deals with AKT2.
In assay [7] the test system is AKT3.
Assay [8] has as its system ALK.
For assay [9], the system named is T2, AMPK-alpha1.
T2 construct: gene PRKAA1

Assay [10] concerns T3, AMPK-alpha2.
T3 construct: gene PRKAA2

Assay [11] has as its system ANKK1.
Assay [12] relates to T4, ARK5.
T4 construct: gene NUAK1

In assay [13] the test system is T5, ASK1.
T5 construct: gene MAP3K5

Assay [14] deals with T6, ASK2.
T6 construct: gene MAP3K6

For assay [15], the system named is AURKA.
Assay [16] concerns AURKB.
Assay [17] deals with AURKC.
Assay [18] relates to AXL.
For assay [19], the system named is T7, BIKE.
T7 construct: gene BMP2K

For assay [20], the system named is BLK.
Setting [21] is: concentration: 1 μM, replicates: in singlicate.
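Further: KINOMEscan kinase panel screen.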

As for `Cc1cc(NCC(c2ccccc2)c2ccccc2)nc(NCc2ccc(C(F)(F)F)cc2)n1` [GW497681], the “%Inh” value is on record as 0% in [1] (setting [21]); 0% in [2] (setting [21]); 10% in assay [3] (setting [21]); 86% in [4] (setting [21]); 0% in assay [5] (setting [21]); 0% in assay [6] (setting [21]). In addition, the “%Inh” value in [7] (setting [21]) was 0%; in [8] (setting [21]) it was 3%; in assay [9] (setting [21]) it was 0%; in assay [10] (setting [21]) it was 0%; in assay [11] (setting [21]) it was 9%; in [12] (setting [21]), 13%. The “%Inh” value in assay [13] (setting [21]) was found to be 0%; in [14] (setting [21]) it was 0%; in [15] (setting [21]), 7%; in [16] (setting [21]) it was 15%; in assay [17] (setting [21]), 8%; in [18] (setting [21]), 0%. The “%Inh” value in [19] (setting [21]) came out at 0%; in assay [20] (setting [21]) it was 25%.

Turning to `COc1cc2ncn(-c3cc(OCC4CCCO4)c(C(N)=O)s3)c2cc1OC` (stereo not shown) [GSK204607], the “%Inh” value in assay [1] (setting [21]) is listed as 0%; in assay [2] (setting [21]), 0%; in assay [3] (setting [21]) it was 23%; in assay [4] (setting [21]), 12%; in assay [5] (setting [21]), 0%; in assay [6] (setting [21]) it was 0%. Also, the “%Inh” value in assay [7] (setting [21]) is 0%; in assay [8] (setting [21]) it was 0%; in [9] (setting [21]) it was 0%; in assay [10] (setting [21]), 2%; in assay [11] (setting [21]), 0%; in [12] (setting [21]) it was 17%. Further, the “%Inh” value in assay [13] (setting [21]) is listed as 7%; in assay [14] (setting [21]), 0%; in assay [15] (setting [21]) it was 0%; in [16] (setting [21]), 1%; in assay [17] (setting [21]), 80%; in assay [18] (setting [21]), 0%. The “%Inh” value turned out to be 72% in assay [19] (setting [21]) and 0% in [20] (setting [21]).

Turning to `Cc1ccc(NC(=O)Nc2cccc(C(F)(F)F)c2)cc1` [GSK955403], the “%Inh” value is on record as 0% in assay [1] (1 µM); 0% in [2] (1 µM); 5% in [3] (1 µM); 0% in [4] (1 µM); 12% in [5] (1 µM); 3% in assay [6] (1 µM). For the same compound, the “%Inh” value in assay [7] (1 µM), in [8] (1 µM), in assay [9] (1 µM), in assay [10] (1 µM), in assay [11] (1 µM) and in [12] (1 µM) was 0% in each case. Besides, the “%Inh” value is 20% in assay [13] (1 µM); 0% in assay [14] (1 µM); 0% in assay [15] (1 µM); 0% in [16] (1 µM); 19% in assay [17] (1 µM); 0% in [18] (1 µM). The “%Inh” value in assay [19] (1 µM) is 4%; in [20] (1 µM), 0%.

As to `CCn1c(-c2ccccn2)nc2cnccc21` [SB-736398], the “%Inh” value in assay [1] (setting [21]) worked out at 0%; in assay [2] (setting [21]), 0%; in assay [3] (setting [21]), 56%; in assay [4] (setting [21]), 6%; in [5] (setting [21]), 0%; in assay [6] (setting [21]) it was 19%. Moreover, the “%Inh” value in [7] (setting [21]) was 0%; in [8] (setting [21]), 34%; in [9] (setting [21]), 5%; in [10] (setting [21]), 10%; in assay [11] (setting [21]), 0%; in assay [12] (setting [21]) it was 0%. Further, the “%Inh” value in assay [13] (setting [21]) is recorded as 17%; in [14] (setting [21]), 0%; in assay [15] (setting [21]) it was 0%; in [16] (setting [21]), 3%; in [17] (setting [21]), 7%; in assay [18] (setting [21]), 12%. In addition, the “%Inh” value amounted to 16% in assay [19] (setting [21]) and 9% in assay [20] (setting [21]).

On to `CC(C)(C)c1ccc(C(=O)Nc2cn3cc(-c4cccnc4)ccc3n2)cc1`, for which the “%Inh” value in assay [1] (setting [21]) is recorded as 0%; in [2] (setting [21]), 0%; in [3] (setting [21]) it was 19%; in [4] (setting [21]), 0%; in [5] (setting [21]) it was 0%; in assay [6] (setting [21]) it was 0%. In addition, the “%Inh” value turned out to be 4% in assay [7] (setting [21]); 0% in assay [8] (setting [21]); 43% in assay [9] (setting [21]); 0% in [10] (setting [21]); 11% in assay [11] (setting [21]); 14% in [12] (setting [21]). Further, the “%Inh” value in [13] (setting [21]) was found to be 94.9%; in [14] (setting [21]), 0%; in assay [15] (setting [21]), 0%; in assay [16] (setting [21]) it was 34%; in assay [17] (setting [21]), 19%; in assay [18] (setting [21]), 25%. Also, the “%Inh” value in [19] (setting [21]) and in assay [20] (setting [21]) was 8% in each case.

Turning to `Cc1ccc(-c2cc(-c3c[nH]nc3-c3ccccn3)ccn2)cc1` [GW684088], the “%Inh” value in [1] (setting [21]) is given as 49%; in [2] (setting [21]) it was 0%; in assay [3] (setting [21]) it was 22%; in assay [4] (setting [21]), 37%; in assay [5] (setting [21]), 0%; in [6] (setting [21]), 0%. Further, the “%Inh” value in assay [7] (setting [21]) turned out to be 0%; in [8] (setting [21]), 16%; in assay [9] (setting [21]), 0%; in assay [10] (setting [21]), 0%; in [11] (setting [21]), 0%; in [12] (setting [21]), 94.7%. In addition, the “%Inh” value stood at 0% in [13] (setting [21]); 0% in assay [14] (setting [21]); 2% in assay [15] (setting [21]); 0% in [16] (setting [21]); 10% in assay [17] (setting [21]); 5% in assay [18] (setting [21]). Also, the “%Inh” value in assay [19] (setting [21]) turned out to be 20%; in [20] (setting [21]), 0%.

For `COc1cccc(NC(=O)NC2CCN(c3ccnc(Nc4ccc(F)cc4)n3)C2)c1` (stereo not shown) [GSK1379721], the “%Inh” value amounted to 4% in assay [1] (setting [21]); 0% in [2] (setting [21]); 1% in assay [3] (setting [21]); 22% in [4] (setting [21]); 0% in assay [5] (setting [21]); 0% in assay [6] (setting [21]). The “%Inh” value was found to be 0% in [7] (setting [21]); 24% in [8] (setting [21]); 0% in assay [9] (setting [21]); 0% in assay [10] (setting [21]); 4% in assay [11] (setting [21]); 9% in assay [12] (setting [21]). The “%Inh” value turned out to be 8% in assay [13] (setting [21]); 4% in [14] (setting [21]); 21% in assay [15] (setting [21]); 0% in assay [16] (setting [21]); 8% in [17] (setting [21]); 0% in assay [18] (setting [21]). For the same compound, the “%Inh” value in [19] (setting [21]) and in assay [20] (setting [21]) was 0% in each case.

For the compound `Cc1cccc(-c2nc(Nc3cccc(C(N)=O)c3)c3ccccc3n2)n1` [GW876019], the “%Inh” value in assay [1] (setting [21]) was determined as 19%; in assay [2] (setting [21]) it was 0%; in [3] (setting [21]), 20%; in assay [4] (setting [21]), 26%; in assay [5] (setting [21]) it was 9%; in assay [6] (setting [21]), 0%. The “%Inh” value came out at 0% in assay [7] (setting [21]); 22% in assay [8] (setting [21]); 31% in [9] (setting [21]); 0% in [10] (setting [21]); 0% in assay [11] (setting [21]); 6% in assay [12] (setting [21]). The “%Inh” value in assay [13] (setting [21]) was 17%; in assay [14] (setting [21]), 0%; in assay [15] (setting [21]), 0%; in assay [16] (setting [21]) it was 30%; in assay [17] (setting [21]), 12%; in assay [18] (setting [21]) it was 0%. Besides, the “%Inh” value in assay [19] (setting [21]) is 11%; in [20] (setting [21]), 21%.
